PREPL inhibitor = PREPL enzyme inhibitors, primary screen, biochemical, fluorescence polarization; recombinant PREPL, fluorescence polarization activity-based probe; inhibition, % at 5.96 µM; hit rate 0.68% among 320,000; AID 2751, 2010; in the data active = inhibition above about 43%
Target sequence (Q4J6C6 whole entry, looked up): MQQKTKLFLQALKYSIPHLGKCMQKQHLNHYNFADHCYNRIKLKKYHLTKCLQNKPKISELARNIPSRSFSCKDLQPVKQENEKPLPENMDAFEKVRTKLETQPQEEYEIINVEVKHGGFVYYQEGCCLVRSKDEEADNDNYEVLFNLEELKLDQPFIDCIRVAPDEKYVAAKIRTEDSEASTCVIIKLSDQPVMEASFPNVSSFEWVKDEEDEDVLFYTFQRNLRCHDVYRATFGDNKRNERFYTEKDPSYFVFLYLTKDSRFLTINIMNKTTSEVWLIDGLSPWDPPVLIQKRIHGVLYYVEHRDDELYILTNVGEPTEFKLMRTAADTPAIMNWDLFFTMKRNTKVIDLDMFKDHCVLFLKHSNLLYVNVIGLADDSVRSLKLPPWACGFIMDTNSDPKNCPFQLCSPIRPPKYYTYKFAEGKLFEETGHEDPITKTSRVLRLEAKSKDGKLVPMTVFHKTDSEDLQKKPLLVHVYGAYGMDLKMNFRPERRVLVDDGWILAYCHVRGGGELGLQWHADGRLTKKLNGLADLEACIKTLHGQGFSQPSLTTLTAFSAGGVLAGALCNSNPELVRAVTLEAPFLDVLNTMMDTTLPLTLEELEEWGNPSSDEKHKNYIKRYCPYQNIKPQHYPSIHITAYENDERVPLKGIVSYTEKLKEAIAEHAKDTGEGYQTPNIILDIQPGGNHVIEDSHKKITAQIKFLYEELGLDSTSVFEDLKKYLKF
LYPLA1 counter = LYPLA1 inhibitors, primary screen, counter-screen for PME1 inhibitor project, biochemical, fluorescence polarization, FP-Rh probe ABPP | Acyl-protein thioesterase 1 (Homo sapiens), O75608 | recombinant LYPLA1 | inhibition, % at 5.9 µM | hit rate 0.16% among 320,000;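 active = inhibition above the mean of all tested compounds plus 3 SD, set per campaign, cut at about 14% in these data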;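 also: inhibitors block serine hydrolase probe labeling of LYPLA1 so polarization falls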
p97 inhibitor = inhibitors of human p97 ATPase, primary screen, biochemical. recombinant p97 ATPase, Kinase-Glo ATP luminescence, 3 h. hit rate 0.42% among 220,000. Transitional endoplasmic reticulum ATPase (Homo sapiens), P55072. AID 1481, 2009. inhibition, % at 8 µM; in the data active = inhibition above about 15%
Rin1-Abl PPI inh = inhibitors of Rin1-Abl protein binding, primary screen, biochemical, TR-FRET; Tyrosine-protein kinase ABL1 (Homo sapiens) + Ras and Rab interactor 1 (Homo sapiens), …; inhibition, % at 7.35 µM; hit rate 0.4% among 360,000; AID 588664, 2011; in the data active = inhibition above about 5%, passing the limit was not always enough
Hck-Nef inh = inhibitors of Nef-activated human Hck kinase, primary screen, biochemical, Z-Lyte FRET, 384-well, Hck-YEEI | Tyrosine-protein kinase HCK (Homo sapiens), P08631 | Recombinant Hck-YEEI plus Nef, Z-Lyte FRET kinase assay | inhibition, % at 20 µM | hit rate 0.68% among 220,000 | AID 463187, 2010;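 active = Hck-Nef kinase inhibition above about 50%, limit read from the data; inactive = inhibition below that limit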
LYPLA2 inh = LYPLA2 inhibitors, primary screen, counter-screen for PME1 inhibitor project, biochemical, fluorescence polarization, FP-Rh probe ABPP. Acyl-protein thioesterase 2 (Homo sapiens), O95372. recombinant LYPLA2. inhibition, % at 5.9 µM. hit rate 0.38% among 320,000. AID 2177, 2009;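 active = inhibition above the screen-wide mean plus 3 SD, limit set per campaign, cut at about 26% in these data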
PREPL inh cf = human PREPL enzyme inhibitors, confirmation, biochemical, fluorescence polarization; recombinant PREPL, fluorescence polarization activity probe; inhibition, % at 5.96 µM; AID 2803, 2010; hit rate 67% among 2,000; shares compounds with PREPL inhibitor; in the data active = inhibition above about 43%
Hck Nef conf = retest of Hck:Nef kinase inhibitor hits, confirmation, biochemical, Z-Lyte FRET, 384-well, p-Tyr peptide counterscreen. Recombinant Hck-YEEI:Nef, Z-Lyte FRET kinase assay. calls only at 10 µM. shares compounds with Hck-Nef inh. hit rate 28% among 1,300;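 active = average inhibition of at least 50%, with Z-scores no higher than 3 in both the phospho-tyrosine peptide and fluorescence counterscreens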
Rin1-Abl confirm = Rin1-Abl binding inhibitor retest, confirmation, biochemical, TR-FRET. shares compounds with Rin1-Abl PPI inh. purified proteins. hit rate 49% among 1,300. inhibition, % at 7.35 µM. AID 602124, 2011
GFP quench = GFP fluorescence inhibitors and quenchers, artefact control for Rin1-Abl interaction inhibitor project, biochemical | shares compounds with Rin1-Abl PPI inh | inhibitors/quenchers counterscreen | inhibition, % at 6.75 µM | hit rate 8.5% among 1,300 | AID 602125, 2011;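 also: ABL1-eGFP fusion protein alone without its partner RIN1-SBP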
Large screens that a line does not name were inactive (follow-up assays come after a bar, where shown). Hits are enriched below; roughly 1.7% of the tested compounds scored in any of these assays. Rule as the data show it, unless noted: active = inhibition above about 6.5%; inactive = the rest.

Cc1cc(/C=C2\SC(=Nc3ccc(F)cc3)NC2=O)c(C)n1-c1ccc(S(N)(=O)=O)cc1	PREPL inhibitor 54, Hck-Nef inh 65 | PREPL inh cf 53 | Hck Nef conf active
Cc1cccc(OC(C)C(=O)Nc2ccc(N3CCCCC3)cc2)c1 (stereo not given)	PREPL inhibitor 44 (no result: p97 inhibitor, Hck-Nef inh) | PREPL inh cf 44
Cc1cc(-c2csc(N)n2)c(C)n1C	PREPL inhibitor 52 | PREPL inh cf inactive
N#C/C(=C(/O)CSc1nnc(Cc2cccs2)n1C1CCCCC1)c1nc2ccccc2[nH]1	PREPL inhibitor 43 | PREPL inh cf inactive
CC(C)[C@H](NC(=O)C1CCN(S(=O)(=O)c2ccccc2)CC1)C(=O)NCc1ccncc1	none (no result: p97 inhibitor, Hck-Nef inh)
Cc1cccc(CNS(=O)(=O)c2csc(C(N)=O)c2)c1	none (no result: p97 inhibitor, Hck-Nef inh)
COc1c(O)ccc(/C=C(\C#N)c2nc3ccccc3[nH]2)c1[N+](=O)[O-]	PREPL inhibitor 56, Hck-Nef inh 50 | PREPL inh cf inactive | Hck Nef conf inactive
Cc1nc2ccccc2c(=O)n1/N=C/c1ccc(O)c(O)c1O	PREPL inhibitor 45, Rin1-Abl PPI inh 27 (no result: p97 inhibitor, Hck-Nef inh) | PREPL inh cf inactive | Rin1-Abl confirm 15 | GFP quench 23
CN(C)c1ccc(NC(=O)c2cc3c(=O)n4ccccc4nc3n2C)cc1	PREPL inhibitor 43.5 | PREPL inh cf inactive
CCOC(=O)c1c(C)[nH]c(C(=O)OCC(=O)NC2(C#N)CCCCC2)c1C	none (no result: p97 inhibitor, Hck-Nef inh)
Oc1cccc(Nc2nc(O)c(/C=C3\C=Nc4ccccc43)s2)c1	PREPL inhibitor 53, p97 inhibitor 32, Hck-Nef inh 88 | PREPL inh cf 52 | Hck Nef conf active
COc1ccc(OC)c(C2C(C(=O)Nc3nc4ccccc4s3)=C(C)NC3=C2C(=O)CCC3)c1 (stereo not given)	none
COc1cc(/C=C2/C(=N)N3C(SC)=NSC3=NC2=O)ccc1OC(=O)c1ccco1	PREPL inhibitor 54.1 (no result: p97 inhibitor, Hck-Nef inh) | PREPL inh cf 63.6
O=C(Cn1c(O)c(/C=C2\C=Nc3ccc(Br)cc32)sc1=O)N1CCCC1	PREPL inhibitor 43, Hck-Nef inh 76 | PREPL inh cf inactive | Hck Nef conf inactive
O=C(CN1CC[n+]2c(-c3cccs3)csc21)c1ccc(-c2ccccc2)cc1	PREPL inhibitor 46, Hck-Nef inh 143 | PREPL inh cf inactive | Hck Nef conf active
COc1cc(/C=C2\C(=O)N(c3ccc(S(N)(=O)=O)cc3)N=C2C)ccc1OC(=O)c1ccco1	PREPL inhibitor 54, Rin1-Abl PPI inh 10 | PREPL inh cf 83 | Rin1-Abl confirm inactive | GFP quench inactive
COc1cc(OC)cc(C(=O)N2CCCC(c3nc(-c4ccc(C)o4)no3)C2)c1 (stereo not given)	none (no result: p97 inhibitor, Hck-Nef inh)
CC(=O)Nc1ccc(S(=O)(=O)Nc2nc3ccccc3nc2Nc2ccc(O)cc2)cc1	none
CCN1CCN(Cc2ccc(NC(=O)c3ccc(C)c(NC(=O)N4CCNC4=O)c3)cc2C(F)(F)F)CC1	none (no result: p97 inhibitor)
CC[n+]1ccc(C)c2cc(S(=O)C(F)(F)F)ccc21 (stereo not given)	none
Cc1cccc(CC(=O)NCCN2CCCCC2)c1	none (no result: p97 inhibitor, Hck-Nef inh)
COc1cccc2c1C(=N)c1c(O)c3c(c(O)c1C2=O)CC(O)(C(C)=O)CC3OC1CC(N)C(O)C(C)O1 (stereo not given)	none (no result: PREPL inhibitor, LYPLA1 counter, p97 inhibitor, Hck-Nef inh, LYPLA2 inh)
CCOc1ccc(C=NNc2ccc(S(=O)(=O)Nc3ccccc3C(=O)O)cc2[N+](=O)[O-])cc1	PREPL inhibitor 65 (no result: LYPLA1 counter, p97 inhibitor, Hck-Nef inh, LYPLA2 inh) | PREPL inh cf 69
CCc1nnc(NC(=O)c2ccc(OC)c(S(=O)(=O)N3CCCC3)c2)s1	none (no result: p97 inhibitor, Hck-Nef inh)
O=C(Oc1ccc(C(=S)N2CCOCC2)cc1)c1cccc(Cl)c1	none (no result: p97 inhibitor, Hck-Nef inh)
O=[N+]([O-])c1ccc(CN2CCC(Cc3ccccc3)CC2)cc1	none (no result: PREPL inhibitor, LYPLA1 counter, p97 inhibitor, Hck-Nef inh, LYPLA2 inh)
COCCn1c(-c2ccc(Br)cc2)csc1=Nc1cccnc1	PREPL inhibitor 48 | PREPL inh cf 50
O=C(CCC(=O)N/N=C/c1ccc(Br)s1)NCc1ccccc1	none
O=C(O)c1cc(S(=O)(=O)N2CC=C(c3ccccc3)CC2)ccc1O	none (no result: p97 inhibitor, Hck-Nef inh)
COc1ccc(CC(=O)N2CCN(S(=O)(=O)c3cc(Cl)ccc3Cl)CC2)cc1	PREPL inhibitor 79 (no result: p97 inhibitor, Hck-Nef inh) | PREPL inh cf inactive
CCOC(=O)c1c(C)[nH]c(C(=O)N2CCc3cc(OC)c(OC)cc3C2)c1C	none (no result: p97 inhibitor, Hck-Nef inh)
CCc1cc(=O)oc2c(C)c(OC(C)C(=O)NC3CC(C)(C)NC(C)(C)C3)ccc12 (stereo not given)	PREPL inhibitor 49 (no result: p97 inhibitor, Hck-Nef inh) | PREPL inh cf inactive
C[C@@H]1O[C@@H](Oc2c(-c3cc(O)c(O)c(O)c3)oc3cc(O)cc(O)c3c2=O)[C@H](O)[C@H](O)[C@H]1O	PREPL inhibitor 48, Rin1-Abl PPI inh 44 | PREPL inh cf inactive | Rin1-Abl confirm 45 | GFP quench 17
C[C@@H]1NC(=O)[C@H](CCCN=C(N)N)NC(=O)c2cc([N+](=O)[O-])cc(I)c2NCCC[C@@H](C(N)=O)NC1=O	PREPL inhibitor 43.4 | PREPL inh cf inactive
Cc1nnc(N2CCCC(C(=O)Nc3cc(F)ccc3F)C2)c2nn(-c3ccccc3)c(C)c12 (stereo not given)	none (no result: p97 inhibitor, Hck-Nef inh)
O=C(COc1ccccc1F)NNC(=O)c1cccc(-n2cccc2)c1	none (no result: p97 inhibitor, Hck-Nef inh)
Brc1ccc(C=Nc2ccc(Nc3ccccc3)cc2)s1	PREPL inhibitor 99, Rin1-Abl PPI inh 7.2 | PREPL inh cf inactive
S=C(NCCCN1CCOCC1)N1CCN(c2nc(-c3ccc(Cl)cc3)cs2)CC1	PREPL inhibitor 44 | PREPL inh cf 43
N#C/C(=C\c1coc2ccccc2c1=O)C(N)=S	none
COc1ccc(N2CCN(C(=O)c3cn(C)c(=O)c4c3c3ccccc3n4C)CC2)cc1	none
O=C1NC(Cc2c[nH]c3ccccc23)C(=O)N1Cc1ccc(CN2C(=O)NC(Cc3c[nH]c4ccccc34)C2=O)cc1 (stereo not given)	PREPL inhibitor 76 | PREPL inh cf 57
Clc1ccc(-c2csc(=Nc3cccnc3)n2CCCn2ccnc2)cc1Cl	PREPL inhibitor 56 | PREPL inh cf 58
COc1cc(OC)cc(C(=O)NNC(=O)c2nn(C)c(=O)c3ccccc23)c1	none (no result: LYPLA1 counter, p97 inhibitor, Hck-Nef inh, LYPLA2 inh)
COc1ccc(NC(=S)NNc2ccc(S(=O)(=O)Nc3ccccc3C(=O)O)cc2[N+](=O)[O-])cc1	none
